Experimental findings from PubChem BioAssay AID1259415 (National Center for Advancing Translational Sciences (NCATS), 2018) are described below.

Screen size: about 410,000 compounds; about 18,000 (4.4%) were called active. About 7% were inconclusive and are not listed. Rule as the data show it: active = activity change below about -60%; inconclusive = no clear call, values can overlap the other calls; inactive = above about -39%. Shown is part of a subset that was picked to be rich in actives.
% is scaled to controls: 0 for no effect and ±100 for the full control effect.

The nature of the test: qHTS Assay for inhibitors of the human cytomegalovirus (HCMV). To be noted: HFF cells, HCMV-luciferase reporter, 72 h; at 57.5 µM; active compounds read low. An outline of the steps:
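Luciferase read-out from HCMV-luciferase-infected HFFs (MOI 1 PFU/cell) 72 h post infection at 37C; compounds added after 16 h cell attachment; activity normalized between buffer-only basal and Salinomycin (10uM) inhibitor controls.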
For `Cc1cccc(NC(=O)CSc2nc3c(oc4ccccc43)c(=O)n2-c2ccc(F)cc2)c1`, the activity change, negative = inhibition is -12% (inactive). As to `COc1ccc(NC(=O)CC2COc3ccccc3O2)c(OC)c1` (centres undefined), the activity change, negative = inhibition is 9.76% (inactive). Consider `O=C1CC(c2ccccc2)=NN1c1ccc([N+](=O)[O-])cc1`, for which the activity change, negative = inhibition was -78% (active). In the case of `CCC(CC)c1nnc(NC(=O)C2=COCCO2)s1`, the activity change, negative = inhibition is -1.99% (inactive). Next, `O=C(NCCCCc1ccccc1)C1CC(c2ccc([N+](=O)[O-])cc2)=NO1` (centres undefined): 1.01% (inactive); `COc1ccc(CNC(=O)c2cc3c(-c4ccccc4F)nn(C)c3s2)c(OC)c1`: -64.7% (active). Next, `CC1=C(C)CC(C(=O)NC(C)CCc2ccccc2)C(C(=O)O)C1` (centres undefined): 16.1% (inactive); `Cc1ccc(NC(=S)N(CCCN2CCCC2)Cc2cccn2Cc2ccc(Cl)cc2)cc1`: -72% (active); `CC[C@]12c3[nH]c4ccc(OC)cc4c3CCN1C(=O)C(CC(=O)NCCN1CCOCC1)C[C@@H]2C(=O)N1CCN(C(=O)C2CC2)CC1` (some centres undefined): 3.72% (inactive). Regarding `COC(=O)c1ccc(-c2nc3cc(NC(C)=O)ccc3o2)cc1`, the activity change, negative = inhibition is 13.5% (inactive). As to `COc1cccc(/C=N/Nc2cc(C)nc(-c3ccccc3O)n2)c1O`, the activity change, negative = inhibition was -95.8% (active).

Take `O=C(Nc1nnc([C@H]2C[C@H](O)[C@@H](CO)O2)s1)c1cccc(Cl)c1`: the activity change, negative = inhibition is 40.2% (inactive).

`Cn1c(CCc2ccccc2)nnc1SCC(N)=O`: the activity change, negative = inhibition is 8.58% (inactive). For `CC(Sc1nnc(C2CC2)n1C1CC1)C(=O)Nc1ccc(C(N)=O)cc1` (centres undefined), the activity change, negative = inhibition was 36.3% (inactive). Consider `CC1=C(C(=O)N(C)C)CC(CC(=O)NCCc2ccccn2)C(=O)N1CCC1=CCCCC1` (centres undefined), for which the activity change, negative = inhibition is 8.56% (inactive). As to `CCOCCCNC(=O)c1c(NC(=O)Cc2coc3ccc(C)cc23)sc2c1CCC2`, the activity change, negative = inhibition was -5.35% (inactive). `CC(=CCOc1ccc2ccc(=O)oc2c1)C1=CC(=O)C(C)(C)O1`: the activity change, negative = inhibition is -76.5% (active).

As for `CCSc1nsc(NC(=O)Nc2cccc(C(C)=O)c2)n1`, the activity change, negative = inhibition is -74.9% (active). On to `CCc1ccc(NC(=O)CN2C(=O)CCSc3ccc(S(=O)(=O)N4CCCC4)cc32)cc1`, for which the activity change, negative = inhibition was 14.8% (inactive). `CCc1cc2c(NC(Cc3ccccc3)C(=O)O)ncnc2s1` (centres undefined): the activity change, negative = inhibition is 32.8% (inactive). As for `COc1cccc(C(=O)NC2=NC(c3ccc(N(C)C)cc3)CC(=O)N2)c1` (centres undefined), the activity change, negative = inhibition is 1.4% (inactive). Consider `Cc1cc([N+](=O)[O-])ccc1NC1CCCC1`, for which the activity change, negative = inhibition is -71.6% (active).

Take `CCOc1cccc(CC(=O)N2CCc3c([nH]c4ccccc34)C2c2ccc(F)cc2)c1OCC` (centres undefined): the activity change, negative = inhibition was -33.4% (inactive).

On to `CCOc1ccc(NC(=O)c2cc(S(=O)(=O)N3CCCC3)c[nH]2)cc1`, for which the activity change, negative = inhibition is -31.5% (inactive). As to `Cc1ccc2cc(CCNC(=O)c3ccc4c(c3)OCO4)c(=O)[nH]c2c1`, the activity change, negative = inhibition is -60.5% (active). Regarding `Fc1ccccc1OCCCCn1cncn1`, the activity change, negative = inhibition was -9.84% (inactive). For the compound `COc1cc(OC)cc(C(=O)N[C@H](C(=O)OCC(=O)NC(C)c2ccccc2)C(C)C)c1` (some centres undefined), the activity change, negative = inhibition is -6.95% (inactive).

Take `COC(=O)c1cccc(C(=O)N2CCCC(Nc3ccc4c(c3)OCCO4)C2)c1` (centres undefined): the activity change, negative = inhibition was -15.6% (inactive). Next, `CCc1c(Nc2ccccc2C)nc(N)[nH]c1=O`: 90.6% (inactive); `CC(=O)Nc1ccc(NC(=O)C2CCCN(S(=O)(=O)c3ccc4c(c3)CCCC(=O)N4)C2)cc1` (centres undefined): 20.2% (inactive). For `COCCN(CC(=O)Nc1ccccc1C)S(=O)(=O)c1ccc(S(=O)(=O)N2CCCC2)cc1`, the activity change, negative = inhibition is 26.9% (inactive). Next, `CC=C(C)C(=O)OC1CCN2CC=C(COC(=O)C(O)(C(C)OC)C(C)(C)O)C12` (centres undefined): -28.3% (inactive); `CCCN1CCN(CCCNC(=O)c2ccc3nc(Cc4ccccc4)oc3c2)CC1`: 8.36% (inactive). For the compound `O=C(CCNS(=O)(=O)c1ccccc1C(F)(F)F)Nc1ccncc1`, the activity change, negative = inhibition was 6.98% (inactive). Consider `COc1ccc(NC(=O)CSc2nc3ncccc3[nH]2)c(OC)c1`, for which the activity change, negative = inhibition is 9.48% (inactive). Next, `CC(C)(C)OC(=O)NNc1c2ccccc2nc2ccccc12`: -89.2% (active); `COc1cc2nc(NCC(C)c3ccccc3)n3nc(-c4ccccc4)nc3c2cc1OC` (centres undefined): 5.32% (inactive). For the compound `CCCCc1nn2c(=O)cc(COC(=O)c3cccc(NC(=O)COc4ccccc4)c3)nc2s1`, the activity change, negative = inhibition is 31.4% (inactive). As to `CN(Cc1ccccc1)C(=O)CCS(=O)(=O)c1cc(Br)cc2c1N(C(=O)C1CC1)CC2`, the activity change, negative = inhibition is -14.4% (inactive). Next, `NCCCCCC(=O)N/N=C/c1ccc2nccnc2c1`: -14.8% (inactive). Regarding `CC(C)N1CCc2c(sc(NC(=O)Cc3ccccc3)c2C#N)C1`, the activity change, negative = inhibition was -9.26% (inactive). Regarding `CC1CCN(c2ccc(S(=O)(=O)Nc3cc(C(=O)O)cc(C(=O)O)c3)cc2[N+](=O)[O-])CC1`, the activity change, negative = inhibition was 31% (inactive). For `COc1ccc(CCNC(=O)CCc2cn(C)c3ccccc23)c(OC)c1`, the activity change, negative = inhibition was -11% (inactive). Regarding `COc1cc(CNC(=O)c2cc3n(n2)CCCN(Cc2cccc(F)c2)C3=O)cc(OC)c1OC`, the activity change, negative = inhibition is -12.3% (inactive). On to `COc1ccc(Cn2c(=O)sc3ccccc32)cc1OC`, for which the activity change, negative = inhibition was -99.8% (active). Regarding `Cc1ccc(OCC(=O)OCc2cc(=O)n3nc(C4CC4)sc3n2)cc1`, the activity change, negative = inhibition was -34% (inactive). As to `CC1(C)OC(=O)C2=C(C[C@@H](C3CC3)O[C@H]2c2ccc(Cl)cc2)O1`, the activity change, negative = inhibition was -11.9% (inactive). Next, `O=C(COc1ccccc1)N1CCN=C1SCc1cccc(F)c1`: -11.8% (inactive); `CCN1C(=O)c2ccccc2S(=O)c2ccc(C(=O)NCc3ccc(F)cc3)cc21` (centres undefined): 6.08% (inactive). Next, `CC(C)(C)c1ccc(OCC(=O)N2CCC(c3nc4ccccc4s3)CC2)cc1`: 4.7% (inactive). As to `Cc1ccccc1CSc1nc2c([nH]c3ccccc32)c(=O)n1C`, the activity change, negative = inhibition is 34.5% (inactive). Next, `Cc1cccc(N2CCN(S(=O)(=O)c3ccc4[nH]c5c(c4c3)CCCCC5)CC2)c1C`: 16.6% (inactive).

Regarding `Cc1ccc(S(=O)(=O)N2[C@@H](c3cccc4ccccc34)C(C(=O)O)=C[C@H]2C(C)(C)C)cc1`, the activity change, negative = inhibition was -14.1% (inactive). On to `Cc1ccccc1CS(=O)(=O)CC1Nc2ccc(C(=O)NCc3ccc(Cl)cc3)cc2NC1=O` (centres undefined), for which the activity change, negative = inhibition was 2.23% (inactive).
